Screens: PubChem BioAssay, Broad Institute
IDE exosite FP: displaces the probe from the exo-site of human IDE; z-score at 20 µM; P14735; purified IDE, FL-6b probe fluorescence polarization; active compounds read low; 17,000 compounds, 6.3% hits;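 active = z-score of -3 or lower, meaning strong loss of probe binding signal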;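 note: His-tagged human IDE residues 42-1019 made in E. coli with 30 nM FL-6b probe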
* hit, by the source's call; ! = not confirmed by another sample. Many of the other results were omitted from the sample, so hits are more common in it than they were.

SMILES | IDE exosite FP
COc1cccc(CN2C[C@@H]3N[C@H](C2)C3c2ccc(-c3ccccc3OC)cc2)c1 (some centres not stated) | -8.6*!
COc1cccc(C#Cc2ccc([C@H]3[C@H](C#N)N(C(=O)C4CC4)[C@H]3CO)cc2)c1 | -1.9
CCC(=O)N1CC(=O)N2[C@H](CO)[C@H](c3ccc(C#Cc4cccnc4)cc3)[C@H]2C1 | 2.1
COC(=O)C[C@H]1C[C@H]2c3cc(NC(=O)c4ccc5c(c4)OCO5)ccc3O[C@H]2[C@@H](CO)O1 | -0.57
O=C(CC1CC1)N1CC2(C1)[C@H](c1ccccc1)[C@@H](CO)N2Cc1ccccn1 | 1.4
CCCN1[C@H](CO)[C@H](c2ccc(-c3ccccc3F)cc2)[C@@H]1CNC(=O)C1CCC1 | -2
O=C(C1CC1)N1CC(=O)N2[C@H](CO)[C@@H](c3ccc(C#CC4CCCC4)cc3)[C@H]2C1 | 2.1
O=C([C@@H]1[C@@H](CO)[C@@H]2Cn3c(cccc3=O)[C@@H]2N1C(=O)CC1CC1)N1CCc2ccccc2C1 | 1.1
COc1ccc(S(=O)(=O)N2CCCCN3[C@H](CO)[C@H](c4ccc(C5=CCCC5)cc4)[C@@H]3C2)cc1 | 2.3
O=S(=O)(Cc1ccccc1)N1CCCCN2[C@H](C1)[C@H](c1ccc(-c3cccnc3)cc1)[C@@H]2CO | -0.26
C[C@@H]1CC(=O)N[C@@H](c2ccccc2)C/C=C\C[C@H](c2ccccc2)NC1=O | 1.2
O=C(c1ccccc1)N1CC(=O)N2[C@H](CO)[C@@H](c3ccc(/C=C/c4ccccc4)cc3)[C@@H]2C1 | -1.6
O=C(Nc1cc(F)ccc1F)N1CC(=O)N2[C@@H](CO)[C@H](c3ccc(/C=C/c4ccccc4)cc3)[C@@H]2C1 | -1.1
COc1ccc(C#Cc2ccc([C@@H]3[C@@H](CO)N4C(=O)CN(C(C)=O)C[C@@H]34)cc2)cc1 | 3.9
O=C(C1CCCCC1)N1CC(=O)N2[C@H](CO)[C@@H](c3ccc(C#CCc4ccccc4)cc3)[C@@H]2C1 | -2.7
CC(C)CC#Cc1ccc([C@@H]2[C@@H](CO)N3C(=O)CN(C(=O)Cc4cccnc4)C[C@@H]23)cc1 | 5.2
C[C@@H]1CN([C@@H](C)CO)C(=O)CCCn2nncc2CO[C@H]1CN(C)C(=O)NC1CCCC1 | -0.48
OC[C@@H]1[C@@H](c2ccc(/C=C/c3ccccc3)cc2)[C@@H]2CN(Cc3cccnc3)CCCCN12 | -0.94
COc1ccc(-c2ccc([C@H]3[C@@H](CO)N4C(=O)CN(C(=O)c5cccnc5)C[C@@H]34)cc2)cc1 | 2.7
COc1ccccc1-c1ccc([C@@H]2[C@H]3CN(C(=O)c4ccncc4)CCCCN3[C@H]2CO)cc1 | -14*
CC(=O)N1[C@H](CO)[C@H](c2ccccc2)C12CN(S(=O)(=O)c1ccccc1)C2 | 0.46
CCCNC(=O)N1[C@@H]2CNC[C@H]1C2c1ccc(/C=C/c2ccccc2)cc1 (some centres not stated) | -7.5*
C[C@H]1CN([C@@H](C)CO)C(=O)c2ccccc2-c2ccccc2CO[C@H]1CN(C)Cc1ccc(Oc2ccccc2)cc1 | -0.68
O=C(CC1CC1)N1CC(=O)N2[C@H](C1)[C@H](c1ccc(-c3ccccc3)cc1)[C@@H]2CO | -5.1*
O=C(c1ccccc1)N1CC(=O)N2[C@H](CO)[C@H](c3ccc(/C=C/c4ccccc4)cc3)[C@@H]2C1 | -2.8
SMILES | IDE exosite FP
CCCNC(=O)N1CC(=O)N2[C@H](CO)[C@@H](c3ccc(C#Cc4cccc(OC)c4)cc3)[C@H]2C1 | 0.01
COc1ccccc1C#Cc1ccc([C@H]2[C@H](CO)N3CCCCN(CCC(F)(F)F)C[C@@H]23)cc1 | -6.1*
O=C(c1ccncc1)N1CC2(C1)[C@H](c1ccccc1)[C@H](CO)N2CC1CC1 | -1
CCC(=O)N1CCCCN2[C@H](CO)[C@@H](c3ccc(C#Cc4ccccc4)cc3)[C@@H]2C1 | -9.2*
C[C@H](CO)N1C[C@H](C)[C@H](CN(C)C(=O)[C@@H](Cc2ccccc2)N(C)C)OCc2ccccc2-c2ccccc2C1=O | 0.73
CCCNC(=O)N1CC2(CCN(Cc3cccc(OC)c3)CC2)c2c(n(C)c3cc(OC)ccc23)[C@@H]1CO | -0.7
C/C=C/c1ccc([C@H]2[C@@H](CO)N(C(C)=O)C23CN(C(=O)NC2CCCCC2)C3)cc1 | 0.49
COc1cccc(-c2ccc([C@H]3[C@H](C#N)N(C(=O)Cc4ccccc4)[C@H]3CO)cc2)c1 | -3*
O=C(C1CCC1)N1CC(=O)N2[C@H](C1)[C@@H](c1ccc(Br)cc1)[C@@H]2CO | 0.91
CCC(=O)N1CC(=O)N2[C@H](CO)[C@H](c3ccc(C#Cc4cccc(OC)c4)cc3)[C@@H]2C1 | -8.7*
COc1ccc(CN2CC3(C2)[C@H](c2ccccc2)[C@@H](CO)N3CC2CCCC2)cc1 | 0.053
O=C(c1ccncc1)N1CC(=O)N2[C@H](C1)[C@@H](c1ccc(/C=C/c3ccccc3)cc1)[C@@H]2CO | -6*
C[C@H](CO)N1C[C@H](C)[C@@H](CN(C)Cc2cccc(C(=O)Nc3ccccc3N)c2)OCc2ccccc2-c2c(n(C)c3ccccc23)C1=O | -0.24
CCS(=O)(=O)N(C)C[C@@H]1N[C@H](CO)[C@@H]1c1ccc(-c2ccccc2F)cc1 | -0.26
Cc1ccc(-c2ccccc2[C@@H]2[C@H](C#N)N(C(=O)c3cccc(F)c3)[C@H]2CO)cc1 | 0.43
CCCC#Cc1ccc([C@H]2[C@@H](CO)N3C(=O)CN(C(=O)Nc4ccc(F)cc4)C[C@@H]23)cc1 | 5.5
C[C@@H]1CN([C@@H](C)CO)C(=O)c2cc(C#Cc3ccccc3)cnc2O[C@@H]1CN(C)C(=O)c1ccccc1 | -4*
COc1cc(CN2C[C@@H]3N[C@H](C2)C3c2ccc(-c3ccc(C#N)cc3)cc2)cc(OC)c1 (some centres not stated) | -0.74
CCS(=O)(=O)Nc1ccc2c(c1)C(=O)N(C)[C@H]1CC[C@@H](CC(=O)NCc3ccc(OC)cc3)O[C@H]1CO2 | -0.028
COc1ccccc1C#Cc1ccc([C@@H]2[C@H](C#N)N(C(=O)C3CCCCC3)[C@H]2CO)cc1 | -6.6*
OC[C@@H]1[C@@H](c2ccc(C#Cc3ccccc3F)cc2)[C@H]2CN(CC3CCOCC3)CCCCN12 | 2.2
CO[C@@H]1CC[C@@H]2CCOc3c(C#N)cccc3C(=O)N(C)C[C@@H](c3ccccc3)CC(=O)N(C)C[C@@H]1O2 | 0.65
C[C@@H]1CCCCO[C@@H](CN(C)C(=O)Nc2ccc3c(c2)OCO3)[C@H](C)CN([C@@H](C)CO)C(=O)c2cc(NS(=O)(=O)c3ccc(F)cc3)ccc2O1 | 0.72
COCC(=O)N1CCCCN2[C@H](C1)[C@H](c1ccc(-c3cccc(C)c3)cc1)[C@@H]2CO | -3*
O=S(=O)(c1ccccc1)N1CC2(C1)[C@@H](c1ccccc1)[C@@H](CO)N2CC1CCOCC1 | 1
SMILES | IDE exosite FP
CC(=O)N1CC(=O)N2[C@H](CO)[C@H](c3ccc(C#Cc4cccnc4)cc3)[C@H]2C1 | 0.82
N#C[C@H]1[C@H](c2ccc(C#Cc3ccccc3F)cc2)[C@H](CO)N1C(=O)C1CC1 | -1.2
Cc1cccc(-c2ccc([C@@H]3[C@H]4CN(C(=O)c5cccnc5)CCCCN4[C@H]3CO)cc2)c1 | -15*
O=C(C[C@@H]1CC[C@H]2[C@@H](COC[C@H](O)CN2C(=O)Cc2ccccc2)O1)NC1Cc2ccccc2C1 | -0.31
O=C(c1cnccn1)N1CC(=O)N2[C@H](C1)[C@@H](c1ccc(/C=C/c3ccccc3)cc1)[C@@H]2CO | -1.7
CN1C[C@H]2[C@@H](c3ccccc31)[C@@H](CO)N2S(=O)(=O)c1ccccc1 | 2.6
